In PubChem BioAssay AID493168 (National Center for Advancing Translational Sciences (NCATS), 2011) one finds Potency data, which are given here for 40 compounds.

Molecules are shown by their SMILES. Records with an inconclusive call do not appear. A call without a number means that no potency is given here. Activity calls are given as the source filed them. Calls come from the whole dose curve; as a rule, active = well fitted inhibition curve with a large enough effect; inconclusive = small, poorly fitted or top-dose-only effect, or effect the other way; inactive = flat fitted curve, though single readings scatter.
Potency is the fitted concentration of half-maximal effect.

Ubiquitin carboxyl-terminal hydrolase 2 (Homo sapiens), sequence (O75604 whole entry, looked up): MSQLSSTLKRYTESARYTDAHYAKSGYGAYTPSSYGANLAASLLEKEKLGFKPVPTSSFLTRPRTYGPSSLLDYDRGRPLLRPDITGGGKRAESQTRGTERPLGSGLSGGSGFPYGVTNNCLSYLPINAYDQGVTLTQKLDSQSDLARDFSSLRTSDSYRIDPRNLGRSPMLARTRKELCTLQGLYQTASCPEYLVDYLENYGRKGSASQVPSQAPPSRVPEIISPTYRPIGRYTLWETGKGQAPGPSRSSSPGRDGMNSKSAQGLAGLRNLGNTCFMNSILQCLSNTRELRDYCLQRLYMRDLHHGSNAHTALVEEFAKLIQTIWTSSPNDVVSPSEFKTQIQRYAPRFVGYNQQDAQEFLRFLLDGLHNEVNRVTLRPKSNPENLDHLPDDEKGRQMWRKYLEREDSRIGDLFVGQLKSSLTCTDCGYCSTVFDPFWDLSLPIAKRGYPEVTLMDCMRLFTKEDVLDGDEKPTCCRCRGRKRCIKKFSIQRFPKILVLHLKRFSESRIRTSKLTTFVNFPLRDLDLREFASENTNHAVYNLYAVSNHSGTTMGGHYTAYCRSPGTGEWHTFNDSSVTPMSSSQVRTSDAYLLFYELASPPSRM

The target in this assay is Ubiquitin carboxyl-terminal hydrolase 2 (Homo sapiens) (UniProt O75604). Description: Confirmation Assay for Inhibitors of Ubiquitin-specific Protease USP2a Using CHOP2 as the Reporter. Note: nearly all actives have a fitted effect of over 55% in size. Conditions: USP2 core, Ub-CHOP2 coupled reporter fluorescence; series mostly up to 38.3 µM. The method, boiled down:
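USP2 core (10 nM final) was preincubated with compound for 30 min at RT in Tris-HCl pH 8.0, CaCl2, beta-mercaptoethanol, CHAPS. Ub-CHOP2 and reporter substrate (25 nM final each) were added, and fluorescence (Ex 485/Em 531 nm) was read after 60 min.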
With `CCCCC(OC(=O)c1cc2occc2n1C)C(=O)NCC1CCCO1` (stereo not given), the Potency entry was “inactive”.
Turning to `O=C(c1ccccc1)c1ccc2nc(-c3ccco3)c(-c3ccco3)nc2c1`, the Potency result was “inactive”.
Under `CC12CN3CC(C)(CN(C1)C3c1ccc(Cl)cc1Cl)C2O` (stereo not given) stands “inactive”; under `Fc1ccc(-c2nnn(Cc3nc4ccccc4s3)n2)cc1`, “inactive”; under `O=C(N/N=C/C=C/c1ccccc1)c1ccncc1`, “inactive”.
Under `FC(F)(F)C1=Nc2cccc3cccc(c23)N1` stands “inactive”; under `COc1ccc(C(=O)OCC(=O)c2c[nH]c3ccccc23)c(OC)c1`, “inactive”.
Regarding `CC1=C(C(=O)OC(C)C)C(C)C(C(=O)OC(C)C)=C(C)N1`, the Potency result is “inactive”.
Under `COc1ccc(CCNC(=O)COC(=O)CNS(=O)(=O)c2ccc(SC)c([N+](=O)[O-])c2)cc1` stands “inactive”; under `O=C(COC(=O)c1cccc(S(=O)(=O)N2CCc3ccccc32)c1)NC1CCS(=O)(=O)C1` (stereo not given), “inactive”; under `Cc1ccc(NC(=O)CSc2nc(O)cc(=O)n2-c2ccc(C)cc2)cc1`, “inactive”.
With `Cc1ccccc1[C@@H]1C(C#N)=C(N)S[C@H]1C(=O)c1ccccc1` the entry was “inactive”; with `Nc1c(C(=O)Nc2ccc3c(c2)OCCO3)nnn1CCc1ccccc1`, “inactive”; with `O=c1oc2ccccc2n1Cn1c(=O)oc2ccccc21`, “inactive”.
With `CCCCC1NC(C(=O)O)CS1` (stereo not given) the entry was “inactive”.
With `Cc1ccc(N(CC(=O)Nc2ccc(S(=O)(=O)N3CCOCC3)cc2)S(C)(=O)=O)cc1C`, the Potency entry was “inactive”.
Consider `O=C(Nc1ccc(N2CCCC2)c(Cl)c1)c1ccc(Br)o1`, for which the Potency result is “inactive”.
Take `CC(=O)c1ccc(NC(=O)CC(NCCC2=CCCCC2)C(=O)O)cc1` (stereo not given): the Potency result was “inactive”.
`COc1cc(-c2nc(-c3ccc4c(c3)-c3ccccc3S4(=O)=O)c(-c3ccccc3)[nH]2)cc(OC)c1O`: the Potency entry was “inactive”.
Regarding `CCn1c(COc2ccccc2)nnc1SCC(=O)CC(=O)Nc1ccccc1OC`, the Potency entry was “inactive”.
Under `Cn1c(=O)c(C(=O)Nc2ccccc2S(N)(=O)=O)c(O)c2ccccc21` stands 14.7 µM (active); under `CCCOc1ccc(-c2nc(C#N)c(N3CCN(CC)CC3)o2)cc1`, “inactive”.
With `O=C(Nc1ccc2c(c1)OCO2)NC1(C(F)(F)F)Oc2ccccc2O1` the entry was “inactive”; with `CC(C)CCn1c(CN2CCN(C(=O)c3ccco3)CC2)nc2c1c(=O)n(C)c(=O)n2C`, “inactive”.
With `CC1CCCCN1CCNC(=O)c1cnn2ccccc12` (stereo not given) the entry was “inactive”; with `Cc1ccc(C2=NC(=O)/C(=C/c3cc(O)c(O)c(Br)c3)S2)cc1`, 7.36 µM (active); with `C=CC#CC[N+]1(CC#Cc2ccccc2)CCOCC1`, 3.69 µM (active).
Take `Cc1cc(C(=O)OCC(=O)c2cccc([N+](=O)[O-])c2)c2cccc(C)c2n1`: the Potency result is “inactive”.
With `O=C(c1ccc([N+](=O)[O-])cc1)N(Cc1ccc(Cl)cc1)N1C(=O)CCCC1=O` the entry was “inactive”; with `O=C(c1ccco1)N1CCN(C(c2cccs2)c2sc3ncnn3c2O)CC1` (stereo not given), “inactive”; with `Cc1[nH]c2ccccc2c1C(c1ccccn1)c1c(C)[nH]c2ccccc12`, “inactive”.
`CCCCCCCC/C=C\CCCCCCCC(=O)NCCc1ccc(O)c(O)c1`: the Potency result was “inactive”.
Turning to `COc1ccc(C2CC(=O)N3CN(c4ccccc4F)CSC3=C2C#N)cc1OC` (stereo not given), the Potency entry was “inactive”.
Under `Cc1cc(Cl)ccc1NC(=S)NCCCN1CCCC1=O` stands “inactive”.
With `C[C@H](CO)N1C[C@H](C)[C@@H](CN(C)S(=O)(=O)c2cn(C)cn2)Oc2ccc(NC(=O)Cn3cnnn3)cc2C1=O` the entry was “inactive”; with `O=C(Nc1ccc2nc(-c3ccco3)c(-c3ccco3)nc2c1)N1CCN(c2ccccn2)CC1`, 16.5 µM (active).
Under `Cc1ccc2[nH]c3c(c2c1)CN(C(=O)CN1CCSCC1)CC3` stands “inactive”; under `C[C@H](CO)N1C[C@H](C)[C@@H](CN(C)S(=O)(=O)c2ccc(Cl)cc2)Oc2ccc(NS(=O)(=O)c3ccccc3)cc2CC1=O`, “inactive”.
`C=CC[C@H](CC(=O)N[C@H](CO)Cc1ccccc1)C(=O)N[C@@H](COC(=O)[C@@H](CC=C)CC(=O)OC(C)(C)C)Cc1c[nH]c2ccccc12`: the Potency result is “inactive”.
Under `CCCOc1ccc(N2C(=O)CC(NCCc3ccc(S(N)(=O)=O)cc3)C2=O)cc1` (stereo not given) stands “inactive”.
